Measured values taken from PubChem BioAssay AID1159580 (chemical genetic matrix, 2015).
Values joined by “and” are separate entries in the source; they are usually repeats but may differ in a detail not shown here. Equal values may be shown once. The whole screen tested about 5,500 compounds, of which about 2,000 (36%) were called active. Another 18% or so got no clear call; they are omitted. No stated cut-off is given here; in the data, active means normalized growth mostly below about 0.91 (no sharp cut-off); inconclusive means no clear call, values can overlap the other calls; inactive means mostly above about 0.92. This is one part of the list.

Assay: chemical genetic growth profiling, strain panel (AID 1159580);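 further: tested at 20 µM; growth read once vehicle control cultures reached saturation at 30 °C; 1 = growth at the plate median or of vehicle wells; lower values mean less growth of the strain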
Settings: S. cerevisiae deletion strains, growth OD
[1] = locus YAL013W, strain DEP1, active compounds read low
[2] = locus YDR150W, strain NUM1, active compounds read low
[3] = locus YGR078C, strain PAC10, active compounds read low
[4] = locus YGR229C, strain SMI1, active compounds read low
[5] = locus YMR307W, strain GAS1, active compounds read low
[6] = locus YNL153C, strain GIM3, active compounds read low
[7] = locus YPL055C, strain LGE1, active compounds read low
[8] = locus YAL040C, strain CLN3, active compounds read low
[9] = locus YCL061C, strain MRC1 (second series), active compounds read low
[10] = locus YDR363W, strain ESC2, active compounds read low
[11] = locus YER002W, strain NOP16, active compounds read low
[12] = locus YJR075W, strain HOC1, active compounds read low
[13] = locus YMR263W, strain SAP30, active compounds read low
[14] = locus YNL128W, strain TEP1, active compounds read low
[15] = locus YNL175C, strain NOP13, active compounds read low
[16] = locus YNL197C, strain WHI3, active compounds read low
[17] = locus YNL224C, strain SQS1, active compounds read low
[18] = locus YNL322C, strain KRE1, active compounds read low
[19] = locus YOR083W, strain WHI5 (second series), active compounds read low
[20] = locus YPL241C, strain CIN2, active compounds read low

Measured: normalized growth

CC(C)(O)CC[C@@H](O)[C@](C)(O)C1CC[C@@]2(O)C3=CC(=O)C4C[C@@H](O)[C@@H](O)C[C@]4(C)C3CC[C@]12C (stereo not given in full)
active: locus YLR262C, strain YPT6 (second series), active compounds read low 1.16 [resistant]
inactive: [1] 1.04 | locus YAL021C, strain ccr4, active compounds read low 0.991 | locus YAL026C, strain drs2, active compounds read low 1 | locus YAL030W, strain snc1, active compounds read low 0.999 | locus YBL061C, strain skt5, active compounds read low 1 | locus YBR009C, strain hhf1, active compounds read low 1.01 | locus YBR021W, strain FUR4, active compounds read low 0.984 | locus YBR023C, strain chs3, active compounds read low 0.996 | locus YBR171W, strain sec66, active compounds read low 0.99 | locus YBR229C, strain ROT2, active compounds read low 1 | locus YBR231C, strain swc5, active compounds read low 0.993 | locus YBR279W, strain paf1, active compounds read low 1.01 | locus YCL011C, strain gbp2, active compounds read low 1.01 | locus YCL016C, strain dcc1, active compounds read low 0.995 | locus YCL029C, strain bik1, active compounds read low 1 | locus YCL061C, strain MRC1, active compounds read low 1 | locus YCL069W, strain vba3, active compounds read low 1.03 | locus YCR088W, strain abp1, active compounds read low 0.999 | locus YDL005C, strain med2, active compounds read low 0.994 | locus YDL035C, strain GPR1, active compounds read low 1.03 | locus YDL040C, strain nat1, active compounds read low 0.98 | locus YDL074C, strain BRE1, active compounds read low 1.03 | locus YDL101C, strain DUN1, active compounds read low 1.02 | locus YDL185W, strain tfp1, active compounds read low 0.999 | locus YDL192W, strain arf1, active compounds read low 1 | locus YDR001C, strain nth1, active compounds read low 1 | locus YDR069C, strain doa4, active compounds read low 1.01 | locus YDR101C, strain arx1, active compounds read low 0.984 | locus YDR137W, strain rgp1, active compounds read low 0.976 | [2] 1.01 | locus YDR159W, strain sac3, active compounds read low 0.99 | locus YDR162C, strain NBP2, active compounds read low 1.03 | locus YDR195W, strain ref2 0.972 | locus YDR297W, strain sur2, active compounds read low 1.01 | locus YDR318W, strain mcm21, active compounds read low 1 | locus YDR334W, strain swr1, active compounds read low 1 | locus YDR335W, strain msn5, active compounds read low 1 | locus YDR388W, active compounds read low 0.993 | locus YDR392W, strain spt3, active compounds read low 0.976 | locus YDR502C, strain sam2, active compounds read low 1 | locus YEL003W, strain gim4, active compounds read low 1.01 | locus YEL037C, strain rad23, active compounds read low 0.992 | locus YEL061C, strain CIN8 (second series), active compounds read low 1 | locus YEL061C, strain CIN8, active compounds read low 1 | locus YER015W, strain faa2, active compounds read low 1 | locus YER016W, strain bim1, active compounds read low 0.996 | locus YER110C, active compounds read low 0.994 | locus YER111C, strain swi4, active compounds read low 1.01 | locus YER155C, strain BEM2 (second series), active compounds read low 0.996 | locus YER155C, strain BEM2, active compounds read low 1 | locus YER167W, strain BCK2, active compounds read low 1.02 | locus YFR010W, strain ubp6, active compounds read low 1 | locus YGL078C, strain dbp3, active compounds read low 1 | locus YGL086W, strain mad1, active compounds read low 1 | locus YGL167C, strain pmr1, active compounds read low 1 | locus YGL173C, strain kem1, active compounds read low 1 | locus YGL227W, strain vid30, active compounds read low 0.999 | locus YGL240W, strain doc1, active compounds read low 0.98 | locus YGL248W, strain PDE1, active compounds read low 1.01 | locus YGL253W, strain hxk2, active compounds read low 1.01 | [3] 1.03 | locus YGR135W, strain pre9, active compounds read low 0.997 | [4] 1.04 | locus YGR252W, strain gcn5, active compounds read low 0.995 | locus YHR013C, strain ard1, active compounds read low 0.995 | locus YHR027C, strain rpn1, active compounds read low 0.997 | locus YHR030C, strain SLT2, active compounds read low 1.01 and 1 | locus YHR079C, strain IRE1 (second series), active compounds read low 1.02 | locus YHR079C, strain IRE1, active compounds read low 0.988 | locus YHR094C, strain hxt1, active compounds read low 0.995 | locus YHR129C, strain ARP1, active compounds read low 1.01 | locus YHR142W, strain chs7, active compounds read low 1.01 | locus YHR200W, strain rpn10, active compounds read low 1.01 | locus YIL066C, strain RNR3, active compounds read low 1.04 | locus YIL073C, strain SPO22, active compounds read low 1.02 | locus YIL125W, strain kgd1, active compounds read low 1 | locus YIR030C, strain dcg1, active compounds read low 1 | locus YJL092W, strain hpr5, active compounds read low 0.998 | locus YJL095W, strain BCK1 (second series), active compounds read low 1 | locus YJL095W, strain BCK1, active compounds read low 1.03 and 1.04 | locus YJL115W, strain asf1, active compounds read low 1 | locus YJL129C, strain trk1, active compounds read low 1.01 | locus YJL134W, strain LCB3, active compounds read low 1.01 | locus YJL154C, strain vps35, active compounds read low 0.994 | locus YJL164C, strain tpk1, active compounds read low 1.01 | locus YJL166W, strain qcr8, active compounds read low 1 | locus YJL168C, strain set2, active compounds read low 1 | locus YJL187C, strain SWE1 (second series), active compounds read low 1.02 | locus YJL187C, strain SWE1, active compounds read low 1.02 | locus YJR043C, strain POL32, active compounds read low 1.02 | locus YJR066W, strain TOR1, active compounds read low 0.93 | locus YKL009W, strain mrt4, active compounds read low 0.995 | locus YKL068W, active compounds read low 0.993 | locus YKL085W, strain MDH1 (second series), active compounds read low 1.01 | locus YKL085W, strain MDH1, active compounds read low 1.01 | locus YKL160W, strain elf1, active compounds read low 1 | locus YKR001C, strain vps1, active compounds read low 0.985 | locus YKR026C, strain gcn3, active compounds read low 0.989 | locus YKR091W, strain srl3, active compounds read low 0.997 | locus YLL001W, strain dnm1, active compounds read low 1 | locus YLL026W, active compounds read low 0.994 | locus YLL041C, strain sdh2, active compounds read low 0.994 | locus YLR027C, strain aat2, active compounds read low 1.01 | locus YLR039C, strain RIC1, active compounds read low 1.01 | locus YLR058C, strain SHM2, active compounds read low 1.01 | locus YLR102C, strain apc9, active compounds read low 0.992 | locus YLR113W, strain HOG1, active compounds read low 1.02 | locus YLR221C, strain rsa3, active compounds read low 0.996 | locus YLR258W, strain gsy2, active compounds read low 0.998 | locus YLR262C, strain YPT6, active compounds read low 1.05 | locus YLR268W, strain sec22, active compounds read low 1 | locus YLR320W, strain mms22, active compounds read low 0.996 | locus YLR330W, strain CHS5, active compounds read low 1.01 | locus YLR342W, strain FKS1 (second series), active compounds read low 1.02 | locus YLR342W, strain FKS1, active compounds read low 1.03 | locus YLR357W, strain rsc2, active compounds read low 0.999 | locus YLR370C, strain arc18, active compounds read low 0.991 | locus YLR371W, strain rom2, active compounds read low 0.99 | locus YLR384C, strain iki3, active compounds read low 0.985 | locus YLR418C, strain cdc73, active compounds read low 0.99 | locus YML016C, strain PPZ1, active compounds read low 1.01 | locus YML032C, strain rad52, active compounds read low 0.998 | locus YML120C, strain ndi1, active compounds read low 0.996 | locus YML124C, strain tub3, active compounds read low 0.996 | locus YMR058W, strain fet3, active compounds read low 1 | locus YMR078C, strain ctf18, active compounds read low 1.01 | locus YMR125W, strain sto1, active compounds read low 0.983 | locus YMR129W, active compounds read low 0.998 | locus YMR205C, strain PFK2, active compounds read low 1.04 | locus YMR223W, strain ubp8, active compounds read low 0.998 | locus YMR231W, strain pep5, active compounds read low 0.969 | [5] 1.1 | locus YNL067W, strain RPL9B, active compounds read low 1.02 | locus YNL071W, strain lat1, active compounds read low 1 | [6] 1.03 | locus YNL183C, strain NPR1, active compounds read low 0.973 | locus YNL209W, strain ssb2, active compounds read low 1.02 | locus YNL233W, strain BNI4, active compounds read low 1.03 | locus YNL248C, strain rpa49, active compounds read low 0.996 | locus YNL250W, strain rad50, active compounds read low 1.01 | locus YNL271C, strain bni1, active compounds read low 1 | locus YNL298W, strain CLA4, active compounds read low 0.988 | locus YNL307C, strain MCK1, active compounds read low 0.992 | locus YNL322C, strain KRE1 (second series), active compounds read low 0.983 | locus YNR049C, strain mso1, active compounds read low 0.991 | locus YNR052C, strain pop2, active compounds read low 0.993 | locus YOL012C, strain htz1 0.787 | locus YOL147C, strain pex11, active compounds read low 0.99 | locus YOR001W, strain rrp6, active compounds read low 1.01 | locus YOR061W, strain CKA2, active compounds read low 1.01 | locus YOR069W, strain VPS5, active compounds read low 1 | locus YOR070C, strain gyp1, active compounds read low 1 | locus YOR080W, strain dia2, active compounds read low 0.996 | locus YOR083W, strain WHI5, active compounds read low 1.01 | locus YOR106W, strain vam3, active compounds read low 1.01 | locus YOR136W, strain idh2, active compounds read low 1 | locus YOR144C, strain elg1, active compounds read low 0.996 | locus YOR184W, strain ser1, active compounds read low 1 | locus YOR231W, strain MKK1, active compounds read low 0.978 | locus YOR265W, strain rbl2, active compounds read low 1 | locus YOR270C, strain vph1, active compounds read low 1.06 | locus YOR290C, strain snf2, active compounds read low 0.995 | locus YOR316C, strain cot1, active compounds read low 0.989 | locus YPL051W, strain arl3, active compounds read low 1.01 | [7] 1.04 | locus YPL078C, strain atp4, active compounds read low 1.01 | locus YPL106C, strain sse1, active compounds read low 1.01 | locus YPL240C, strain hsp82, active compounds read low 0.995 | locus YPL256C, strain CLN2, active compounds read low 0.996 | locus YPR119W, strain clb2, active compounds read low 1 | locus YPR141C, strain kar3, active compounds read low 0.998 | locus YPR163C, strain tif3, active compounds read low 1 | locus YPR167C, strain met16, active compounds read low 0.999 | strain wtn01, active compounds read low 0.99

COc1ccc2c3c1O[C@H]1C(=O)CC[C@@]4(O)C(C2)N(CC2CC2)CCC314 (stereo not given in full)
inactive: [8] 0.992 | [9] 0.999 | [10] 1.02 | [11] 0.991 | [12] 0.995 | [13] 1 | [5] 0.993 | [14] 0.99 | [6] 0.995 | [15] 1.01 | [16] 1.02 | [17] 0.992 | [18] 1.01 | [19] 0.999 | [7] 1 | [20] 0.999

CC[C@@H]1Cc2cc(O)ccc2C2=C1c1ccc(O)cc1C[C@H]2CC
active: [8] 0.852 | [3] 0.777 | [15] 0.904 | [17] 0.643 | [19] 0.507
inactive: [1] 1.01 | [9] 0.995 | [2] 0.996 | [10] 1.02 | [11] 1.02 | [4] 1.04 | [12] 0.991 | [16] 0.954 | [18] 0.993 | [7] 1.01

CCCN(CCC)[C@@H]1CCc2ccc(O)cc2C1
inactive: [1] 0.964 | [8] 1.03 | [9] 0.988 | [10] 0.989 | [11] 0.972 | [13] 0.983 | [5] 1.01 | [6] 0.978 | [15] 0.982 | [16] 0.982 | [17] 1.01 | [18] 0.978 | [19] 0.996 | [7] 0.988

CCCN(CCC)C1CCc2ccc(O)cc2C1 (stereo not given)
inactive: [1] 1.03 | [8] 1.1 | [9] 1.01 | [10] 1.01 | [11] 1.01 | [3] 0.993 | [12] 1 | [5] 1.02 | [14] 1.02 | [15] 1.01 | [16] 1.01 | [17] 0.995 | [19] 0.991 | [7] 1.02 | [20] 1.01
